Measurements taken from PubChem BioAssay AID743279 (National Center for Advancing Translational Sciences (NCATS), 2014).
Screen size: about 360,000 compounds; about 17,000 (4.7%) were called active. About 5% were inconclusive and are not listed. Many of the other results were omitted from the sample, so actives are more common in it than they were. Unmarked numbers belong to inactive results. Rule as the data show it: active = activity change below about -50%; inconclusive = mostly about -30% to -49%; inactive = weaker than that.
% is scaled to controls: 0 for no effect and ±100 for the full control effect.

Experiment: qHTS for Inhibitors of Inflammasome Signaling: IL-1-beta AlphaLISA Primary Screen
Conditions: THP-1 LPS/ATP IL-1B secretion, 16 h; at 57.5 µM, active compounds read low
Outline: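 THP-1 cells pretreated 1 hr with compounds (up to 57.5 uM final), then stimulated with LPS (250 ng/mL final) plus ATP (1.25 mM final); secreted IL-1B measured by AlphaLISA after 16 hr, decreased signal indicating inhibition.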
With `CC1=C(C(=O)N(C(C)C)C(C)C)CC(CC(=O)NCC2CCCCC2)C(=O)N1Cc1ccccc1` (stereo unspecified) the activity change was -28.7%. In the case of `CCc1cc(C(N)=O)c(NC(=O)c2ccc(OC)cc2)s1`, the activity change is reported as -102% (active). In the case of `O=C(NC1CCCCC1)c1ccc(-c2ccc(Cl)cc2)o1`, the activity change is reported as -76.5% (active). In the case of `Cc1ccccc1C#CC1=CC(=O)CC(C)(C)C1`, the activity change is reported as -52.1% (active). Compound `O=C(COc1ccc(Br)cc1F)NCC1(N2CCCCC2)CCCCC1` has an activity change of -9.53%. With `COc1cc(CNC2CCCC2)c(Br)cc1OCc1ccccc1` the activity change was -92.7% (active). For `Cc1ccc(Cc2c(-c3ccccc3)nc3ccc(Cl)cn23)cc1`, the activity change was 1.06%. With `COc1cc2nnn(-c3ccncc3)c2cc1OC` the activity change was -22.1%. `Cc1ccc(S(=O)(=O)N[C@H]2CCC[C@@H]2O)cc1` gave an activity change of 6.2%. With `C[C@H](NC(=O)CC[C@H]1O[C@@H](n2ccc(=O)[nH]c2=O)[C@H](O)[C@@H]1O)c1cccc2ccccc12` the activity change was 0%. With `COc1cc(/C=N/O)cc(Br)c1OCc1cccc(Cl)c1` the activity change was -101% (active). For `CC(NC(=O)COc1ccccc1)C(=O)NC1=NCCS1` (stereo unspecified), the activity change was -56.1% (active). `Cc1cc(C)nc(SCc2ccccc2C#N)n1` showed an activity change of -12.7%. With `COc1ccc(S(=O)(=O)N2CCC(C(=O)NCCC(=O)Nc3ccccc3OC)CC2)cc1` the activity change was 2.12%. `CCCc1ccc(C(O)c2ncc(-c3cccc(OC)c3)[nH]2)cc1` (stereo unspecified) gave an activity change of 26%. `Cc1[nH]c2ccccc2c1C(=O)c1cc([C@H](NC(=O)OC(C)(C)C)C(C)C)sc1N` showed an activity change of -6.92%. `O=C(CCNC(=O)c1ccc(Cl)cc1)NC1CCCc2ccccc21` (stereo unspecified) gave an activity change of 1.14%. With `NC(=O)Cc1ccc2sc(-c3ccccc3)nc2c1` the activity change was -14.8%. In the case of `C=CC[C@@H](Cc1ccc(F)cc1)C(=O)OC[C@H]1CCCN1C(=O)[C@H](CC=C)CC(=O)N(CCO)Cc1ccccc1`, the activity change is reported as -21.2%. With `CN(Cc1ccccc1F)c1cc2c(c3c1ccn3C)C1CCC2O1` (stereo unspecified) the activity change was 38.3%. `O=[N+]([O-])c1cccc(/C=N/Nc2ncc(Br)cn2)c1` showed an activity change of -8.3%. Compound `COc1ccc(C(=O)NCC(=O)N/N=C/c2cccnc2)cc1` has an activity change of 16.9%. Compound `N#CCCC(C#N)(c1cccnc1)N1CCOCC1` (stereo unspecified) has an activity change of 2.31%. `CCCNC(=O)C1(C)CCCN(C(=O)c2oc3ccccc3c2C)C1` (stereo unspecified) gave an activity change of 35.7%. Compound `CC(Sc1nncn1C)C(=O)NCCC1=CCCCC1` (stereo unspecified) has an activity change of 1.27%. `O=C(NCCc1ccc(F)cc1)c1n[nH]c2ccccc12` gave an activity change of 29.4%. In the case of `O=C(O)c1ccc2c(=O)n3c(nc2c1)/C(=C/c1ccc(Cl)c([N+](=O)[O-])c1)CC3`, the activity change is reported as -64.3% (active). With `O=C(N/N=C/c1cccc(Br)c1)c1ccc(N2CCCC2=O)cc1` the activity change was -55.3% (active). In the case of `COc1cccc(OCC(=O)NCCS(=O)(=O)N2CCN(c3ccccc3)CC2)c1`, the activity change is reported as 21%. Work on `CCCS(=O)(=O)NC(=O)C1(C)CCCN(C(=O)c2cccs2)C1` (stereo unspecified) yielded an activity change of 1.15%. With `NC(=O)C1(Nc2ccc([N+](=O)[O-])cc2)CCCC1` the activity change was -4.02%. `COc1ccc(N2CCC(N3CCN(C)C(CCO)C3)CC2)cc1` (stereo unspecified) gave an activity change of 15.4%. `COc1ccc(-c2cc(NC(C)=O)c3ncc(-c4cc(OC)c(OC)c(OC)c4)n3c2)cn1` showed an activity change of 41.4%. In the case of `CCOC(=O)CCc1c(C)c(C#N)c2[nH]c3ccccc3n2c1=O`, the activity change is reported as -90.1% (active). With `COc1ccc(-c2csc(NC3OC(=O)c4ccccc43)n2)cc1` (stereo unspecified) the activity change was -77.8% (active). `CCOc1ccc(NC(=O)c2nc(SCC)ncc2Cl)cc1` showed an activity change of -0.255%. For `O=C(NC1=CC(=O)c2ccccc2C1=O)c1ccccc1`, the activity change was -96.1% (active). With `Cc1cccc(C)c1N1CCN(S(=O)(=O)N2CCOCC2)CC1` the activity change was 0%. `Cc1ccc(N2C(=O)SC(N(CC(=O)O)c3ccc(C)cc3)C2=O)cc1` (stereo unspecified) showed an activity change of 18.1%. With `NC(c1csc(NC(=O)Nc2cccc(C(F)(F)F)c2)n1)C1CCCCC1` (stereo unspecified) the activity change was -111% (active). In the case of `COc1ccccc1OCC(O)CN1CCOCC1` (stereo unspecified), the activity change is reported as 5.64%. For `CSCCC(C(=O)NC(C)(C)C)n1c(-c2ccccc2)nc2ccccc21` (stereo unspecified), the activity change was 15.5%. `COc1cccc(OCc2nnc3n2N=C(c2ccccc2)C(CC(=O)O)S3)c1` (stereo unspecified) gave an activity change of 29.1%. With `C#CCOc1ccc(/C=C2/C(=O)ON=C2C)cc1OCC` the activity change was -87.9% (active). For `CCOCCCNC(=O)C1(O)c2cc(Br)ccc2NC(=O)N1c1ccc(C)c(C)c1` (stereo unspecified), the activity change was 29.6%. For `COc1ccc(C2CC(c3cccs3)=NN2C(=O)CSc2nnc(N)s2)cc1OC` (stereo unspecified), the activity change was -61.5% (active). For `COC(=O)CCCCCN1C(=O)NC(c2ccc(-c3ccccc3)cc2)C(C(=O)OCc2ccccc2)=C1C` (stereo unspecified), the activity change was -1.28%. `COc1ccc(C(CNC(=O)CSc2ccccc2)N2CCOCC2)cc1` (stereo unspecified) showed an activity change of 0%. `CC1(C(=O)NS(=O)(=O)c2ccccc2)CCN1C(=O)Cc1ccc(-c2ccccc2)cc1` (stereo unspecified) showed an activity change of -14.7%. With `Cc1c(NC(=O)CSc2nnc(-c3cccnc3)n2N)c(=O)n(-c2ccccc2)n1C` the activity change was 25.5%. With `COc1ccc2c(C)c(CCC(=O)NC3CC3)c(=O)oc2c1C` the activity change was -19.2%. With `CCOC(=O)C(=Cc1ccccc1)C(=O)c1ccccc1` the activity change was -98.2% (active). `Cc1ccc(S(=O)(=O)NN=C2CC(C)(C)CC(=O)C2(C)C)cc1` gave an activity change of 0.854%. Work on `Cc1ccc(NC(=O)C(c2ccccc2)N2CCN(C(=O)c3ccco3)CC2)cc1` (stereo unspecified) yielded an activity change of 16.1%. In the case of `COc1ccc(OC)c(/C=C/C(=O)c2ccc3c(c2)OCO3)c1`, the activity change is reported as -97.2% (active). In the case of `COc1cc(CCN=Cc2ccccc2O)c([N+](=O)[O-])cc1OC`, the activity change is reported as 13.4%. For `CC(OC(=O)C1CC(=O)N(Cc2ccccc2)C1)C(=O)Nc1ccccc1[N+](=O)[O-]` (stereo unspecified), the activity change was 16.6%. Compound `C[C@@H]1CN([C@H](C)CO)C(=O)CCCn2cc(nn2)CO[C@H]1CN(C)S(C)(=O)=O` has an activity change of -20.6%. With `Cc1ccc(O)c(-c2cc(C(=O)Nc3c(C)n(C)n(-c4ccccc4)c3=O)[nH]n2)c1` the activity change was 0%. For `COc1ccc(-n2c(-c3ccc(Cl)cc3)n[nH]c2=S)c(OC)c1`, the activity change was -15.4%. Compound `CC(=O)NC(C)(C)C1CC=C(C)/C(=N\O)C1` (stereo unspecified) has an activity change of 3.35%. `Cc1sc2ncnc(SCC(=O)NC3CCS(=O)(=O)C3)c2c1C` (stereo unspecified) showed an activity change of -4.05%. Work on `CCOC(=O)C1(Cc2ccc(Cl)cc2)CCN(C(=O)C2=NNC(=O)CC2)CC1` yielded an activity change of 5.99%. With `CN(C)CCCn1c(N)c(C#N)c2nc(C#N)c(C#N)nc21` the activity change was -105% (active). In the case of `COc1cc(/C=C/CNC[C@H]2O[C@@H](n3cnc(C(N)=O)n3)[C@H](O)[C@@H]2O)ccc1O`, the activity change is reported as -17.5%. `CC(C)(C)C(=O)c1c(N)[nH]c(C(=O)c2ccccc2)c1-c1ccc(F)cc1` showed an activity change of 19.8%. `NS(=O)(=O)c1ccc(NC(=O)/C=C/c2ccccc2Cl)cc1` showed an activity change of -17.1%. For `Cc1cccc(NC(=O)c2ccc(COc3ccccc3[N+](=O)[O-])o2)n1`, the activity change was 6.94%. `Cn1cc(CCC(=O)NCc2ccc3c(c2)OCO3)c2ccccc21` showed an activity change of 0%. For `Cc1cccc(C2c3c(n(C)c(=O)n(C)c3=O)N=C3c4ccccc4C(=O)C32)c1` (stereo unspecified), the activity change was 13.5%. With `COc1ccc(C(=O)NCC2CCCO2)cc1S(=O)(=O)NCc1ccc(Cl)cc1` (stereo unspecified) the activity change was -8.62%. Work on `CC(C)C[C@@H]1Cc2[nH][nH]c(=O)c2[C@H](CCc2ccccc2)O1` yielded an activity change of -2.24%. For `O=C(COc1ccc(S(=O)(=O)N2CCCC2)cc1[N+](=O)[O-])N1CCCCC1`, the activity change was 10.9%. Compound `Cc1cc(NC(=O)CCC(=O)N(c2ccccc2)C(C(=O)NC2CCCC2)c2ccncc2)no1` (stereo unspecified) has an activity change of -1.05%. Work on `CCn1c(SCC(=O)N2CCCC2=O)nc2ccccc21` yielded an activity change of -4.32%. `CCOc1cccc(=O)c2c(C)n(CC3CCCO3)c(C)c12` (stereo unspecified) gave an activity change of 13.1%. With `COc1cccc2cc(C(=O)NCc3ccc(C)cc3)c(=N)oc12` the activity change was -59.4% (active). Compound `CC1(C(=O)NCc2ccccc2)CSCC(=O)N1CCCN1CCOCC1` (stereo unspecified) has an activity change of 16.7%. In the case of `CCCCn1nnnc1NCc1cc(OC)c(OC)c(OC)c1`, the activity change is reported as 25.2%. Compound `CN(C(=O)CSc1nc(C2CC2)nc2ccccc12)c1nc(-c2ccccc2)cs1` has an activity change of -16.2%. For `COc1ccc(/C=N/NC(=O)Cn2cc(C(F)(F)F)ccc2=O)cc1`, the activity change was -1.55%. Work on `COC(=O)C1=CN(c2c(C)cc(C)cc2C)C(N)=C(C#N)C1c1cccc(F)c1` (stereo unspecified) yielded an activity change of -11.3%. Compound `CC1CCCN(CCOCCOc2ccccc2-c2ccccc2)C1` (stereo unspecified) has an activity change of -6.75%. Compound `COc1ccc(S(=O)(=O)N(C)CC(=O)NCCCN2CCOCC2)cc1Cl` has an activity change of 25.8%. `CCOC(=O)C1CCCN(C(=O)C2CCN(S(=O)(=O)c3ccc(Cl)c(C(F)(F)F)c3)CC2)C1` (stereo unspecified) showed an activity change of 16.1%. `O=C(CN1C(=O)NC2(CCCCCC2)C1=O)NCc1ccc(F)cc1` gave an activity change of -13.3%. In the case of `COc1ccc(S(=O)(=O)N2CCN(C(C)C(=O)Nc3ccc(C(C)C)cc3)CC2)cc1` (stereo unspecified), the activity change is reported as -16.4%. For `COc1ccc(Cn2nnc3c(=O)[nH]c(C4CCN(C(=O)c5ccccc5Cl)CC4)nc32)cc1`, the activity change was 0%. Work on `CC1(Oc2ccc(Cl)cc2)CCN(Cc2csc3ccccc23)C1` (stereo unspecified) yielded an activity change of 17.7%. `O=C(Nc1cccc2c1CCCC2)C1CCN(C(=O)NC2CCCCC2)CC1` gave an activity change of 15.3%. With `O=C(CSCc1ccc([N+](=O)[O-])cc1)Nc1cccc(C(=O)Nc2ccccc2C(=O)O)c1` the activity change was 13.4%.
